In PubChem BioAssay (NCI) one finds growth data, which are given here for 16 compounds.

This is part of a sample that, as a whole, favours compounds with a hit. Of some 83,000 tested, about 20% had one in any assay.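 Assay: single dose, 48 h. Readout: percent growth (0 = no net growth; negative = cell death). Active: <10.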 Unmarked numbers belong to inactive results. Calls of active or inactive are those of the source.

Test in all cases: NCI-60 one-dose screen, 48 h (100 = growth as untreated, 0 = no growth, -100 = all killed)
Holding throughout (conditions): 10 µM

Assay [1] concerns EKVX NSCLC.
In assay [2] the test system is SN12C renal.
The subject of assay [3] is UO-31 renal.
The test system of assay [4] is TK-10 renal.
Assay [5] concerns ACHN renal.
Assay [6] concerns CAKI-1 renal.
The subject of assay [7] is A498 renal.
For assay [8], the system named is CCRF-CEM leukemia.
Assay [9] deals with MOLT-4 leukemia.
Assay [10] has as its system SK-MEL-2 melanoma.

On to `C[C@]12CCC3c4ccc(O)cc4C[C@@H](CCCCCCCCCS(=O)CCCC(F)(F)C(F)(F)F)C3C1CC[C@@H]2O` (stereo not given in full), for which the growth in assay [1] is 64.8%; in [2], 93.7%; in [3] it was 62.7%; in [4], 93%; in assay [5], 74.3%; in [6], 59.2%. Besides, the growth in assay [7] was 84.6%; in assay [8] it was 73.6%; in assay [9], 39.6%.
For the compound `C#C[C@]1(O)CCC2C3CCc4cc(OC5CCCC5)ccc4C3CC[C@@]21C` (stereo not given in full), the growth in [1] was 86.3%; in assay [2], 70.9%; in assay [3] it was 72.5%; in [4], 86.9%; in [5], 73.3%; in assay [6], 42%. Besides, the growth is 85.1% in [7], 85.4% in [8] and 59.8% in [9].
On to `CC(C)C[C@H](NC(=O)Cn1cccc(CNC(=O)c2ccccc2)c1=O)B(O)O`, for which the growth in [10] is 7.34% (active); in [3], 50.9%; in [4] it was 16.8%; in assay [5] it was 24.5%; in assay [7], -12.2% (active); in [8], 2.66% (active). The growth in assay [9] was -7.9% (active).
Turning to `CC(=O)/C(=C/c1ccc(Br)cc1)C(=O)c1ccccc1`, the growth is 107% in assay [10]; 69.1% in [2]; 57.4% in assay [3]; 56.1% in assay [5]; 80.2% in [6]; -7.34% (active) in [8]. Also, the growth in assay [9] is -5.12% (active).
Regarding `CC(=O)[C@@]12O[C@](C)(c3ccccc3)O[C@@H]1CC1C3CCC4=CC(=O)CC[C@]4(C)C3CC[C@@]12C` (stereo not given in full), the growth in [1] was 63.5%; in assay [2], 84%; in assay [3], 51.6%; in assay [4] it was 88.2%; in assay [5] it was 69.3%; in assay [6], 47.5%. For the same compound, the results for the growth in assay [7], in assay [8] and in assay [9] were 68.2%, 73.1% and 23.7%, respectively.
For the compound `CCn1c(CSc2nc3ccccc3c(=O)n2CCc2ccccc2)n[nH]c1=S`, the growth is 103% in assay [10]; 104% in [2]; 76.5% in [3]; 98% in assay [4]; 96.8% in assay [5]; 83.9% in assay [8]. In addition, the growth in assay [9] was 71%.
Regarding `O=C1C=C(Nc2cccc(Br)c2)c2ccccc2C1=O`, the growth was 7.56% (active) in assay [10]; 53.6% in assay [2]; 89.8% in assay [4]; 50.8% in assay [5]; 88.6% in assay [7]; 81.4% in assay [8]. Besides, the growth in assay [9] was 81%.
For `Cc1ccc(NC(=O)N2CCCCC2)cc1[N+](=O)[O-]`, the growth in assay [10] is 119%; in assay [2] it was 106%; in assay [3], 77.6%; in assay [5] it was 95%; in assay [7], 107%; in [8] it was 7.44% (active). In addition, the growth in assay [9] is 137%.
Consider `CSc1nc(S(C)(=O)=O)nc2[nH]c(=O)[nH]c12`, for which the growth in assay [10] was 106%; in assay [2], 95.9%; in assay [4], 119%; in [5] it was 97.7%; in [7], 118%; in assay [8], 117%. Besides, the growth in [9] is 116%.
Turning to `CC(=O)Nc1ccc(S(=O)(=O)N/N=C(\C)c2ccc(C)cc2C)cc1`, the growth in [10] was 93.1%; in assay [2], 110%; in assay [4] it was 108%; in assay [5], 95.3%; in [7], 112%; in assay [9], 97.7%.
With `O=C1/C=C/[C@@H](O)[C@@H]2C[C@@H](O)C[C@H]2/C=C/CCC[C@H](CCc2ccc(C(F)(F)F)cc2)O1`, the growth in assay [1] is 3.27% (active); in assay [2], 1.34% (active); in [3], 1.2% (active); in assay [4], -40% (active); in assay [5], 8.15% (active); in [6], 8.3% (active). Further, the growth in assay [7] was -29.7% (active); in [8], -11% (active); in assay [9], -21.5% (active).
Turning to `Nc1nc(Cl)nc2c1ncn2C1O[C@H](CO)[C@@H](O)[C@@H]1F` (stereo not given in full), the growth is 38.1% in assay [1]; 14.5% in assay [2]; 0.968% (active) in assay [3]; 64.5% in assay [4]; 3.32% (active) in assay [5]; -25.9% (active) in [6]. The growth in assay [7] is 15.6%; in assay [8], 2.64% (active); in assay [9] it was -4.67% (active).
In the case of `COc1ccc(-c2nc(-c3nc4ccc(C)cc4[nH]3)cc3c2[nH]c2ccccc23)cc1`, the growth in assay [10] was 9.81% (active); in assay [2] it was 28.5%; in assay [4], 45%; in assay [5], 26.8%; in assay [6] it was 44.4%; in assay [7], 68%. Further, the results for the growth in assay [8] and in assay [9] were 29.4% and 21.9%, respectively.
In the case of `Cn1cnc([N+](=O)[O-])c1/C=C1\Oc2ccc(Br)cc2C1=O`, the growth in assay [10] is 83.1%; in assay [2], 98.6%; in [4] it was 99.7%; in assay [5], 68.8%; in assay [6], 87.3%; in assay [7] it was 100%. In addition, the results for the growth in assay [8] and in [9] were 2.63% (active) and 60.2%, respectively.
In the case of `Cc1cc(CC(C)CC(C)(C)C)n(O)c(=O)c1` (stereo not given) (tested in a mixture with another compound), the growth is 24.2% in [1]; 13.2% in assay [2]; 0% (active) in assay [3]; 75% in assay [4]; 9.73% (active) in assay [5]; 34.3% in [6]. The growth in [7] was 62.4%; in assay [8], 11.4%; in assay [9], -6.44% (active).
As for `S=C1N(c2ccccc2)CN(C2CCCCC2)CN1c1ccccc1`, the growth was 106% in assay [10]; 103% in assay [2]; 92.3% in assay [3]; 97.6% in [5]; 103% in assay [7]; 80.6% in assay [8]. The growth in assay [9] was 125%.
